FPRL1 binder: ligands of human FPRL1, also counter-screen for FPR ligands; inhibition, % (test concentration not listed); AID 441; P25090; 24,000 compounds, 0.3% hits; FPRL1-expressing cells, fluorescent ligand binding inhibition, flow cytometry
VLA-4 antagonist: inhibition of LDV-FITC ligand binding to human VLA-4 integrin; P13612; 24,000 compounds, 0.2% hits; inhibition, % at 10 µM (by protocol); AID 529; Jurkat cells, LDV-FITC binding with Mn2+, flow cytometry; 100% = Mn2+-driven binding gain fully reversed;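 active = inhibition above 50%; inconclusive = compound itself fluorescent, judged against control cell fluorescence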
Target sequence (P13612 whole entry, looked up): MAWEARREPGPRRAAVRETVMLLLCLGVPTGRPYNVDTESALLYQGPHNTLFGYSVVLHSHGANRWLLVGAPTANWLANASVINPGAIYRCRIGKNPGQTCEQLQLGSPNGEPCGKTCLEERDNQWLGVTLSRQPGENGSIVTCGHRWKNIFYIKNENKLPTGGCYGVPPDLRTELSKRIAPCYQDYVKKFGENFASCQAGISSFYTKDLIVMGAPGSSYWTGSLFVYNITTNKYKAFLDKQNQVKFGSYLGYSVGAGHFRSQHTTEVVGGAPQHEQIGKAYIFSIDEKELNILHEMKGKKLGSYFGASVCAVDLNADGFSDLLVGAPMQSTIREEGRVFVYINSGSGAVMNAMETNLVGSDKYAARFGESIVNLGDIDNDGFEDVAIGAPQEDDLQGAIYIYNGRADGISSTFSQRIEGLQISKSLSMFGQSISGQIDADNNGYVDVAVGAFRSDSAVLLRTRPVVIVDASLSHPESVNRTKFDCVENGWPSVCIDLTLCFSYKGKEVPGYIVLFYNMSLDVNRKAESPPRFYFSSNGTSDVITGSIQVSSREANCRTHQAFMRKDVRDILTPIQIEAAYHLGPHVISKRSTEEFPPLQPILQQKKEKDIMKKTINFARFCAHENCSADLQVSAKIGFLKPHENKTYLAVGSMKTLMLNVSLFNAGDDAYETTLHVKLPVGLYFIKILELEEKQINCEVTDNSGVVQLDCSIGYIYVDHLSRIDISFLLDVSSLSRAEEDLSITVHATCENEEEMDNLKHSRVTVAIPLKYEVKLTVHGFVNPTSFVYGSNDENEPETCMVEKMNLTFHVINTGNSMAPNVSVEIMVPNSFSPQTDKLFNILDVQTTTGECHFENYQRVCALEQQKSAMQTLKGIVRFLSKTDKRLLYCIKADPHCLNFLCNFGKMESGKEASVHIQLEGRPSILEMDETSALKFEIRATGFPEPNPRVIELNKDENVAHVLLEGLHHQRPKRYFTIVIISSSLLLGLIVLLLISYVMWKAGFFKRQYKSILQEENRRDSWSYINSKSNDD
26S disassembly: blocks ATP-dependent breakdown of the yeast 26S proteasome. inhibition of disassembly, % (concentration not given with the values). AID 751. 24,000 compounds, 0.2% hits. anti-FLAG beads, GFP-proteasome disassembly, flow cytometry;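 active = inhibition of disassembly above about 33%, limit read from the data; inconclusive = likely self-fluorescent, control bead median signal at least 40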;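 also: higher percent means more bead fluorescence retained so stronger block of disassembly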
VLA-4 agonist: allosterically activates the human VLA-4 integrin | P13612 | Jurkat cells, LDV-FITC binding, flow cytometry | activation, % at 10 µM (by protocol) | 24,000 tested, under 10 active;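 active = fluorescent ligand binding to cells raised by more than 40% of the manganese-induced maximum; inconclusive = compound's own fluorescence above 85% of the ligand control signal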
FPR binder: binds the human formylpeptide receptor FPR | FPR-expressing cells, fluorescent ligand binding, flow cytometry | inhibition, % (test concentration not listed) | 24,000 compounds, 0.74% hits
Autofluor Jurkat: autofluorescence counter-screen for VLA-4 integrin assays; Jurkat cells, compound autofluorescence, flow cytometry; stronger effect = higher value; 1 = vehicle-only cell background; fluorescence ratio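 (tested at 10 µM compound in the well)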; 24,000 compounds, 0.61% hits;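 active = fluorescence ratio above 2.44, which is 1 plus 3 SD of all ratios; inconclusive = signal too bright to measure linearly, ratio around 10 or more; inactive = fluorescence ratio below 2.44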;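 also: green fluorescence of cells measured with 488 nm excitation and 530 nm emission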
Of the large screens only hits and unclear results are named; the others gave an inactive call. Rows were chosen to be rich in hits. Some 1.9% of all compounds tested hit in one or more screens of this group. Rule as the data show it, unless noted: active = inhibition above about 30%; inconclusive = no clear call, values can overlap the other calls; inactive = below that.

Cc1ccc(C2C(C(=O)c3ccco3)=C(O)C(=O)N2c2nnc(C)s2)cc1 (stereo unspecified)	none (no result: VLA-4 antagonist, 26S disassembly, VLA-4 agonist, Autofluor Jurkat)
CCOC(=O)Cn1c(=O)oc2cc(S(=O)(=O)Nc3cc(Cl)ccc3OC)ccc21	FPRL1 binder inconclusive, VLA-4 antagonist inconclusive, VLA-4 agonist inconclusive, Autofluor Jurkat 4.3
Cc1nc2cc(Cl)c(Cl)cc2nc1C	VLA-4 antagonist inconclusive, VLA-4 agonist inconclusive, Autofluor Jurkat 3.1
Cc1nnc(SC(=O)N2c3ccccc3Sc3ccccc32)s1	none
O=C(Cn1ccc2ccccc2c1=O)NCCC(=O)Nc1ccc2c(c1)OCCO2	none
Cc1nnc(SCC(C)C)[nH]c1=O	VLA-4 antagonist inconclusive, VLA-4 agonist inconclusive
COc1cccc(NC(=O)CSc2nnc(-c3cc(-c4ccccn4)nc4ccccc34)o2)c1	none
CC(C)C(C(=O)Nc1ccc2c(c1)OCO2)N1C(=O)c2ccccc2C1=O (stereo unspecified)	none
CC(=O)c1c(C)[nH]c(C(=O)N2CCc3ccccc3C2)c1C	VLA-4 antagonist 60
O=C(OC1CCCCC1)c1ccc2c(c1)C1C=CCC1C(C(=O)O)N2 (stereo unspecified)	VLA-4 antagonist inconclusive, VLA-4 agonist inconclusive, Autofluor Jurkat 3.8
CCOc1ccc(C2N(c3ccc(OC)cc3)C(=O)C3CCCN32)cc1OC (stereo unspecified)	none
COc1ccc(-c2nnc(SCC(=O)NC(=O)NCc3ccco3)o2)cc1	none
CNC(=S)Nc1ccc(Nc2ccccc2)cc1	none (no result: VLA-4 antagonist, 26S disassembly, VLA-4 agonist, Autofluor Jurkat)
COc1ccc(S(=O)(=O)NCCSCc2ccco2)cc1Cl	none
CCOC(=O)CCCCC(=O)c1[nH]c(=O)[nH]c1CSc1nc2ccccc2[nH]1	VLA-4 antagonist 55
Cc1cc(O)c(-c2cc(C(=O)Nc3ccc(S(=O)(=O)N4CCOCC4)cc3)[nH]n2)cc1C	VLA-4 antagonist 56
Cc1ccc(O)c(-c2cc(C(=O)Nc3ccc(S(=O)(=O)N4CC(C)OC(C)C4)cc3)[nH]n2)c1 (stereo unspecified)	none
CC(C)CN(CC(C)C)C(=O)CS(=O)(=O)Cc1ccccc1	FPR binder 63
O=C(NCc1ccco1)c1cccc(S(=O)(=O)N2CCCCC2)c1	none
COc1ccc(-c2cc(C(F)(F)F)nc(N3CCOCC3)n2)cc1OC	none
CC(C)Cc1nnc(NS(=O)(=O)c2ccc(Cl)cc2)s1	none
CSCCC1C(C#N)=C(N)Oc2n[nH]c(-c3cccs3)c21 (stereo unspecified)	FPR binder 30
CCOC(=O)Cn1c(=O)oc2cc(S(=O)(=O)Nc3cc(OCC)ccc3OCC)ccc21	VLA-4 antagonist inconclusive, VLA-4 agonist inconclusive
CC(C)(C)NC(=O)NC(=O)COc1ccccc1C#N	VLA-4 antagonist inconclusive, VLA-4 agonist inconclusive, Autofluor Jurkat 4
CCNc1c2c3c(cccc3n(C)c1=O)C(=O)c1ccccc1-2	FPRL1 binder inconclusive, VLA-4 antagonist inconclusive, 26S disassembly 59, VLA-4 agonist inconclusive, FPR binder inconclusive, Autofluor Jurkat 9.8
Cc1nc2ccc(S(=O)(=O)NCC(=O)N3CCC(C)CC3)cc2s1	none
NC1=NC(c2ccc(Cl)cc2)n2c(nc3ccccc32)N1 (stereo unspecified)	none
COc1ccc(-c2nc(C(N)=O)c3[nH]c(=O)n(-c4cccc(Cl)c4)c3n2)cc1OC	VLA-4 antagonist inconclusive, VLA-4 agonist inconclusive, Autofluor Jurkat 4.5
O=C(c1ccc(N2CCCCS2(=O)=O)cc1)N1CCN(c2ccc(N3CCOCC3)nn2)CC1	none
COc1ccc(-c2cc(C(F)(F)F)nc(NC3CCCC3)n2)cc1OC	FPRL1 binder 32
O=S1(=O)CC(N2CCCCC2)C(N2CCCCC2)C1 (stereo unspecified)	none
CC(=O)c1c(C)[nH]c(C(=O)N2CCN(C(=O)c3ccco3)CC2)c1C	VLA-4 antagonist inconclusive, VLA-4 agonist inconclusive
CCOC(=O)Nc1ccc(OC)cc1S(=O)(=O)N1CCCCC1	FPRL1 binder 51, FPR binder 63
COc1ccc(S(=O)(=O)Nc2ccccc2SC)cc1C	none
CCC(SC1=Nc2ccccc2C2=NC(CC(C)C)C(=O)N12)C(=O)Nc1ccc2c(c1)OCO2 (stereo unspecified)	VLA-4 antagonist inconclusive, VLA-4 agonist inconclusive, FPR binder 58
O=c1c2ccccc2cnn1-c1nc2ccccc2s1	none
COc1ccc(-c2c(=O)n(OCc3ccccn3)c3ccccc3[n+]2[O-])cc1OC	VLA-4 antagonist inconclusive, VLA-4 agonist inconclusive, Autofluor Jurkat 2.5
COc1cccc(C2C=C(c3cccs3)Nc3ncnn32)c1OC (stereo unspecified)	none
CCC(=O)NC(C)C(c1cccs1)N1CCN(c2ccccc2)CC1 (stereo unspecified)	FPRL1 binder 47
CCOc1cccc(/C(O)=C2/C(=O)C(=O)N(CCOC)C2c2ccc(C)o2)c1 (stereo unspecified)	FPR binder 51 (no result: VLA-4 antagonist, 26S disassembly, VLA-4 agonist, Autofluor Jurkat)
O=C(Nc1ccc(-c2noc(CCc3ccccc3)n2)cc1)c1ccco1	none
Nc1nc2n(n1)C(c1ccccc1Cl)CC(c1ccc(F)cc1)N2 (stereo unspecified)	VLA-4 antagonist inconclusive, VLA-4 agonist inconclusive, Autofluor Jurkat 2.7
COc1cccc(OCC(=O)Nc2c(C(=O)Nc3ccc(OC)cc3OC)oc3ccccc23)c1	none
O=C(NCC12CC3CC(CC(C3)C1)C2)c1nn2c(c1Cl)NC(c1ccco1)CC2C(F)(F)F (stereo unspecified)	VLA-4 antagonist 55
CCOCCCNS(=O)(=O)c1ccc2c(c1)oc(=O)n2CC(=O)OCC	VLA-4 antagonist inconclusive, VLA-4 agonist inconclusive, Autofluor Jurkat 2.5
Cc1nc2ccccc2c2oc(C(=O)N3CCc4ccccc43)cc12	FPR binder 38
COc1ccc(NC(=O)CSc2ccccn2)cc1OC	none
COc1ccc(C2C=C(c3ccc(Br)s3)Nc3ncnn32)cc1OC (stereo unspecified)	VLA-4 antagonist inconclusive, VLA-4 agonist inconclusive, Autofluor Jurkat 3.3
O=C(O)CC1Oc2ccc(Cl)cc2NC1=O (stereo unspecified)	FPRL1 binder 37
O=c1cc(N2CCc3ccccc32)[nH]c(=O)n1Cc1ccc(F)cc1	FPR binder 43
COc1cc2c3c(c1)/C(=C1/SC(NC(C)=O)=NC1=O)C(=O)N3C(C)(C)C=C2C	FPR binder 30
CCOC(=O)Cn1c(=O)oc2cc(S(=O)(=O)Nc3cccc(C)c3)ccc21	VLA-4 antagonist inconclusive, VLA-4 agonist inconclusive
O=C(NCc1ccco1)C1(S(=O)(=O)c2ccc(Cl)cc2)CC1	none
CSc1ccccc1NS(=O)(=O)c1ccccc1	FPR binder 31
Cc1ccc(CCNC(=O)CN2C(=O)COc3ccccc32)cc1	VLA-4 antagonist 62
